Out of some 1,200 compounds screened, about 650 (54%) were called active. About 5% were inconclusive and are not listed.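 Rule for the calls: active = signal-lowering curve whose fitted half-maximal concentration is at or below ten times the top valid dose tested; inconclusive = flat curve with 30 to 70% inhibition, or poor fit; inactive = signal increase, flat within 30%, or potency beyond limit.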 So high a share suggests a set chosen from earlier hits. The list is a sample of the results. Potency and affinity values are given separately.
Assay: inhibitors of LMP1-driven NF-kB reporter, dose response, cell-based, HEK293, luciferase, cherry-pick (AID 588343);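 note: 0% = median of neutral control wells and -100% = MG132 positive control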
Conditions: HEK293 LMP1 TES2 NF-kB luciferase reporter, 16 h; series mostly up to 35 µM; activity change, negative = inhibition: at the top concentration

Activity change, negative = inhibition, inactive:
COc1ccccc1C(=O)NC(=O)CSc1nnc(N)s1 3.08%
Cc1ccc(N(Cc2cc3ccccc3[nH]c2=O)C(=O)c2ccco2)c(C)c1 7.13%
Cc1ccc(CN2C(=O)CCC2C(=O)NCCCN2CCC(C)CC2)cc1 (stereo unspecified) -7.63%
COc1ccc(N2CCN(CCNC(=O)CCCn3c(=O)[nH]c4cc(Cl)ccc4c3=O)CC2)cc1 5.67%
COc1ccc(-c2nc(CS(=O)CC(=O)NCc3ccc(Cl)cc3)c(C)o2)cc1 (stereo unspecified) 12.4%
CC1CC(C)CN(S(=O)(=O)c2ccc(NC(=O)CCN3C(=O)C4CC=CCC4C3=O)cc2)C1 (stereo unspecified) -5.72%
CC1(C)CN(Cc2ccccc2)C(=O)[C@H]1CC(=O)Nc1ccccc1 -7.78%
CC(C)(C)c1nc2c(s1)CCc1onc(-c3ccc(Br)cc3)c1-2 -1.55%
O=C(O)c1ccc(C=NNC(=O)c2cccc3ccccc23)cc1 -11.7%
CS(=O)(=O)Nc1ccc(C2=NN(S(C)(=O)=O)C(c3ccccc3)C2)cc1 (stereo unspecified) 8.63%
CC(=O)NC(CCS(C)(=O)=O)C(=O)Nc1ccc(Cl)c(Cl)c1 (stereo unspecified) -1.94%
Cc1cc(C)c(OCCn2ccnc2)c(C)c1 26.1%
COCCn1c(SCCN2CCOCC2)nc2c1c(=O)[nH]c(=O)n2C 2.32%
CN1CCN(C(=O)C2=C[C@@H](C(C)(C)C)C[C@@H](OCc3ccc(CO)cc3)O2)CC1 7.97%
COC(=O)[C@H](C)[C@H]1C[C@]1(C)[C@H](NC(=O)OCc1ccccc1)c1ccccc1 -3.31%
Cc1nc(C)n(C(C)CNC(=O)c2ccco2)n1 (stereo unspecified) 10%
O=C1CCCN2N=C(SCC(=O)Nc3ccc(Br)cc3)SC2=N1 16.1%
CSc1nc(C)cc(C)c1C#N -9.57%
CC(=O)c1ccc(-n2nnnc2SCC(=O)N2CCc3ccccc3C2)cc1 -15.1%
CCSc1nnc(NC(=O)CSc2nnc(-c3c[nH]c4ccccc34)n2CC)s1 37.4%
COc1ccc(S(=O)(=O)N2CCN(CC(=O)Nc3cc(OC)cc(OC)c3)CC2)cc1 16.4%
COc1ccc(C(=O)CN(CCC(=O)O)S(=O)(=O)c2ccc([N+](=O)[O-])cc2)cc1 -5.91%
Cc1cccc(S(=O)(=O)N2CCCc3ccccc32)c1 -11.4%
COc1cc(C(c2sc3nc(C)nn3c2O)N2CCc3ccccc3C2)cc(OC)c1OC (stereo unspecified) -5.62%
O=C(OCc1ccccc1F)c1cc2ccccc2cc1O 17.9%
Nc1cc(=O)[nH]c(SCCSc2cc(Cl)ccc2Cl)n1 -26.3%
OCCN(CCO)CC(O)COCCC12CC3CC(CC(C3)C1)C2 (stereo unspecified) 22.3%
CN=C1S/C(=C\c2ccc(O)c(Br)c2)C(=O)N1C 5%
CC(=O)OCC(=O)[C@@]1(O)CC[C@H]2[C@@H]3CCC4=CC(=O)CC[C@]4(C)[C@H]3[C@@H](O)C[C@@]21C -18.4%
Cc1cccc(-n2c(O)c(C=Nc3c(C)n(C)n(-c4ccccc4)c3=O)c3ccccc3c2=O)n1 5.7%
O=c1c(O)c(-c2ccc(O)c(O)c2)oc2cc(O)cc(O)c12 17.5%
CN(Cc1ccccc1)c1nc(N)c([N+](=O)[O-])c(NCc2ccccc2)n1 26.4%
COc1ccccc1C(=O)Nc1c[nH]c(=O)[nH]c1=O -8.44%
COc1ccc(N2Cc3cccc(C(=O)NC(C)CCc4ccco4)c3C2=O)cc1 (stereo unspecified) 2.7%
COc1ccc(N2C(=O)C(Cl)=C(NCc3ccccc3)C2=O)cc1 0.637%
Cc1cc(=O)[nH]c(=S)[nH]1 -0.637%
C=CC[N+](C)(C)C/C(Cl)=C(\Cl)c1ccccc1 -4.54%
O=c1cc(C2CCCCC2)[nH]c(=O)[nH]1 -3.35%
CC(C)NC(=O)N(C)C[C@H]1Oc2c(NC(=O)Nc3ccc4c(c3)OCO4)cccc2C(=O)N([C@H](C)CO)C[C@@H]1C 15.6%
Cc1ccc(S(=O)(=O)N2CCN(C(=O)COC(=O)COc3ccc(Cl)cc3)CC2)c(C)c1 10.8%
COc1cc2cc(C(=O)N3CCN(c4ccccc4OC)CC3)[nH]c2cc1OC 13.6%
CCC(C)N1C(=O)CCC1C(=O)N1CCN(c2ccc(F)cc2)CC1 (stereo unspecified) 2%
O=C1c2cccc3c(O)ccc(c23)C(=O)N1c1ccc(Cl)cc1 -19.5%
O=C(CC(c1ccc(F)cc1)c1ccco1)N1CCOCC1 (stereo unspecified) 14.7%
Fc1cccc(Cl)c1/C=N/n1c(-c2cccnc2)n[nH]c1=S 6.16%
COc1ccc(/C=C/C(=O)OCC(=O)NCc2ccco2)cc1OC 4.97%
O=C(NCc1ccco1)C1CC(=O)N(c2cccc(Cl)c2)C1 (stereo unspecified) -0.017%
COc1cc(NCCCCCCN)c2ncccc2c1OC -15.4%
O=C(Nc1ccc(F)c(F)c1)C1CCCCC1 -11.7%
Cc1ccc(S(=O)(=O)N2CCN(C(=O)CSc3nnnn3C)C2)cc1 9.83%
COC(=O)c1ccccc1NC(=O)CSc1nnnn1C 0.333%
O=C1c2ccccc2C(O)N1Cc1ccccc1 (stereo unspecified) 4%
Cc1cc(=S)[nH]c2ccccc12 6.14%
Cc1ccc(-n2c(=O)c3c(c4cc(C)ccc4n3C)n(CC(=O)NCC3CCCO3)c2=O)cc1 (stereo unspecified) 12.9%
COC(=O)c1c(O)ccc(Oc2ccccc2)c1C(=O)OC -3.74%
NC(=O)OCC(COC(N)=O)c1ccccc1 12.9%
CC1CCN(CCOc2ccc(C(=O)c3ccccc3)cc2)CC1 5.09%
O=C(O)c1ccccc1Nc1cccc(OCc2ccc3ccccc3n2)c1 1.96%
CCN(CC)S(=O)(=O)c1ccc(N=NC2=C(O)CCCC2=O)cc1 2.7%
Cc1cc(NC(=O)CSc2ccnc(=O)[nH]2)no1 0.208%
COC(=O)c1c(NC(=O)c2nn(C)cc2Cl)sc2c1CCCC2 62%
Nc1ccccc1SC1CC(=O)N(c2ccccc2Cl)C1=O (stereo unspecified) 10.9%
Cc1ccc(S(=O)(=O)N[C@H](C(=O)N2CCC(C(=O)N[C@@H](CC(=O)O)C(=O)O)CC2)C(C)C)cc1 -7.64%
CCCSc1ccc([C@@H]2[C@H]3C(=O)N(C)C(=O)[C@H]3[C@]3(C(=O)OC)CCCN23)cc1OC 6.82%
CC(C)N1CCN(c2ccc(OC[C@H]3CO[C@](Cn4cncn4)(c4ccc(Cl)cc4Cl)O3)cc2)CC1 117%
COC(=O)C1=C(C(=O)c2ccccc2)C(c2ccccc2)n2nnnc2N1 (stereo unspecified) -4.39%
Cc1cc(C)n2nc(CC(=O)NC3CCCCCC3)nc2n1 1.1%
Cc1cc(=O)[nH]c(N/N=C/c2ccc(C)o2)n1 11.1%
Cc1cc(C)c2sc(NC(=O)C3CC3)nc2c1 19.8%
CCSC1=C(C#N)C(c2ccc(C)o2)CC(=O)N1 (stereo unspecified) -3.06%
CC(=O)/C=C/c1ccccc1O -0.887%
COc1ccc(-c2csc(Nc3cccc(C)n3)n2)cc1OC 35%
CCOC(=O)c1c(NC(=O)C2C3CCC(O3)C2C(=O)O)sc(C)c1-c1ccc(F)cc1 (stereo unspecified) 12.8%
COc1ccc([C@H]2N[C@]3(CCCN(Cc4ccco4)C3=O)[C@H]3C(=O)N(Cc4ccccc4)C(=O)[C@@H]23)cc1 19.1%
CCN1C(=O)[C@@H]2[C@@H](c3ccc(-c4ccc(Cl)c(Cl)c4)cc3)N3CCC[C@@]3(C(=O)OC)[C@@H]2C1=O -24.3%
O=C1N[C@@H](Cc2c[nH]c3ccccc23)COC(=O)[C@H](Cc2ccc(F)cc2)C/C=C\C[C@H]1CC(=O)N(CCO)Cc1ccccc1 -15.7%
Cc1sc2nc(SCC(=O)OC(C)C)n(C)c(=O)c2c1C 1.51%
CCCCCn1c(N2CCOCC2)nc2c1c(=O)n(CC(N)=O)c(=O)n2C -0.846%
COc1cc2c(CCNC(C)=O)c[nH]c2cc1Cl 16.4%
CC(C)OCCCNC(=O)C1CCC(CNS(=O)(=O)c2ccccc2)CC1 (stereo unspecified) -0.212%
O=S(=O)(NC1c2cccc3cccc(c23)C1Sc1ncccn1)c1ccccc1 (stereo unspecified) 36.8%
Cc1onc(-c2ccccc2)c1C(=O)NC(=S)NNC(=O)c1ccc(O)cc1O -19.8%
COc1ccc(C(=O)NCCNc2nc3cc(C)c(C)cc3cc2C)cc1 64.1%
CCC(C)(C)NC(=O)C(c1ccc(F)cc1)N(CCOC)C(=O)CCC(=O)Nc1nccs1 (stereo unspecified) -6.19%
COc1cccc(C(=O)OCn2nnc3ccccc3c2=O)c1OC 2.5%
O=C(N/N=C/c1cccnc1)c1cc(-c2cccs2)nc2ccccc12 -8.97%
O=C(O)c1ccc(C=NN=C2c3ccccc3-c3ccccc32)cc1 0.799%
CNC(=S)Nc1ccc2nc(C)c(C)nc2c1 -0.101%
O=C1CC(c2cccs2)Cc2nc(NC(=O)C3CC3)ncc21 (stereo unspecified) -13.7%
CC(C)[C@H](N[C@@H](C)c1ccccc1)c1c(O)ccc2ccccc12 -7.33%
CCn1c(SC(C)C)nnc1-c1c[nH]c2ccccc12 11.7%
COc1ccccc1-n1c(-c2ccccc2)n[nH]c1=S 4.68%
CC(=O)c1cc(C(=O)Nc2ccc(C(=O)O)cc2)oc1C 6.78%
COc1ccc(-c2nc(CN3CCC(C(=O)N4CCOCC4)CC3)c(C)o2)cc1C 8.89%
COc1ccc(-n2cnc3c(cnn3CCC#N)c2=N)cc1 -13.3%
O=C(N/C(=C/c1ccc(Br)cc1)C(=O)N1CCOCC1)c1ccc(Br)o1 5.38%
CCN(CC(=O)NCc1ccc(F)cc1)CC(=O)Nc1cc(S(=O)(=O)N(C)C)ccc1C -6.07%
O=C(Nc1cc(Cl)ccc1Cl)C1Cc2ccccc2O/C1=N\O (stereo unspecified) 14%
COc1ccc(CNC(=O)N2[C@H]3CC[C@@H]2C=C(c2ccc(F)cc2OCc2ccccc2)C3)cc1OC -8.52%
Cc1cccc(Cn2nc(-n3cccc3)c3c(C)cc(C)nc32)c1 32.5%
Clc1cccc(CN2CCCCCC2)c1 -0.884%
CN1CCc2cccc3c2C1Cc1ccc(O)c(O)c1-3 (stereo unspecified) 4.31%
CCOc1ccccc1C(=O)NC1CC2CCCC(C1)N2Cc1nnnn1Cc1ccco1 (stereo unspecified) 11.9%
COc1ccc(OC)c(NC(=O)COC(=O)COc2ccc(Nc3ccccc3)cc2)c1 -4.07%
COc1ccccc1NC(=O)C(=O)N/N=C(\C)CC(=O)Nc1ccccc1C(F)(F)F -2.64%
S=C(NN=C1C2CC3CC(C2)CC1C3)Nc1ccccc1 8.92%
